The values below come from the supplement of paper PMC10338343.

± gives the standard deviation.

One assay concerns MILI (PIWIL2) piRISC loaded with L1MC piRNA (26 nt). The assay can be described thus: pre-steady-state target cleavage rate (min^-1); guide: L1MC piRNA 5'p-UAACUAAAUACUAUGCAAGCUGUAGG; MIWI and MILI are mouse PIWI proteins and EfPiwi is from a freshwater sponge; tags in brackets are library labels; higher = faster piRNA-guided slicing of the target. The note with it: auxiliary factor: 500 nM mouse GTSF1. How it is done: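 Cleave-'n-Seq: a library of target RNAs (target site embedded in constant flanks, ACAGCATTCCGCGTTAGTGATATCCG... 5' flank; DNA-blocked outside the site) at 0.1 nM was incubated with 1 nM active mouse MILI or MIWI piRISC (synthetic 5'-monophosphorylated piRNA guide) with or without 500 nM mouse GTSF1 at 33 °C for 1 min to 16 h. Uncleaved targets were sequenced and normalised to non-target controls, and the pooled three trials were fitted to a burst-and-steady-state model to give the pre-steady-state cleavage rate (min^-1; k3 is constrained to at most 1e-4). Sequence is the target site only; target names encode pairing extent (gX:gY) and contiguous / 1-mismatch / 2-mismatch / bulge geometry. Fits with R² ≤ 0 are excluded.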
In the case of UCCUGCUACAGGUUGCUUAGUAUUUAGUUA, the “pre-steady-state target cleavage rate” value came out at 0.227 ± 0.012. Take UCCUCCACAGCUUGCAUAGUAUUUAGUUA: the “pre-steady-state target cleavage rate” value was 0.248 ± 0.014.

As to UCCUGGUACAGCUUGCCAUAGUAUUUAGUUA, the “pre-steady-state target cleavage rate” value came to 0.224 ± 0.059. Same read-out and setting: the same measure for UCCUGGAUGAGCUUGCAUAGUACUUUAGUUA: 0.0613 ± 0.0089; for UCCUGGAUGUCCAAGCAUAGUAUUUAGUUA: 0.0263 ± 0.0097; for UCCUGCUUCAGCUUGCAUAGUAUUUAGUAA: 0.224 ± 0.025. On the same count and under the same terms, the same measure for UCCUCCUACUGCUUGCAUACUAUUUAGUUA: 0.0694 ± 0.011; for UCCUCCUACACGAUGCAUAGUAUUUAGUUA: 0.267 ± 0.011; for UCCUCCUACUAGCUUGCAUAGUAUUUAGUUA: 0.13 ± 0.013. With UCCUCCUACAGCUUGCAUAGUAAAUUCAAA, the “pre-steady-state target cleavage rate” value was 0.125 ± 0.03. Still for that read-out and setting: with UCCUGGAUGUGCAUGCAUAGUAUUAAGUUA the figure was 0.122 ± 0.017. Consider UCCUGGAACAGCUUGCAUAGUAUUUACGUUA, for which the “pre-steady-state target cleavage rate” value was 0.204 ± 0.027. Regarding UCCUGGUACAGCAUGCAUAGUAUUUUGUUA, the “pre-steady-state target cleavage rate” value came out at 0.11 ± 0.022.

As to UCCUGCUACAGCUUGCAUAGGUAUUUAGUUA, the “pre-steady-state target cleavage rate” value worked out at 0.00815 ± 0.0047. The same measure, in the same setting: with UCCUGCUACUGCAUGCAUAGUAUUUAGUUA the figure was 0.282 ± 0.025.

In the case of UCCUGCUACAGCUUGUCAUAGUAUUUAGUUA, the “pre-steady-state target cleavage rate” value turned out to be 0.211 ± 0.021. Same read-out and setting: with UCCUGGAUGUCGUUGCAUAGUAUUUUAGUUA the figure was 0.125 ± 0.02. On to UCCUGGAUGUCGAUGCAUAGUAUUCUAGUUA, for which the “pre-steady-state target cleavage rate” value is 0.115 ± 0.023.

In the case of UCCUGGAUGUGUUGCAUAGUAUUUAGUUA, the “pre-steady-state target cleavage rate” value was 0.173 ± 0.022.

Turning to UCCUGGAACAGCAUGCAUAGUAUUUAGUUA, the “pre-steady-state target cleavage rate” value turned out to be 0.256 ± 0.02. Same read-out and setting: the same measure for UCCUGGAUGUGCUUAGCAUAGUAUUUAGUUA: 0.124 ± 0.015.

The assay is the same for the next values; noted with them: auxiliary factor: none (no GTSF1).
For UCCUGCUACAGGUUGCUUAGUAUUUAGUUA, the “pre-steady-state target cleavage rate” value is 0.0118 ± 0.0038.

In the case of UCCUCCACAGCUUGCAUAGUAUUUAGUUA, the “pre-steady-state target cleavage rate” value turned out to be 0.00686 ± 0.0018. On the same count and under the same terms, the same measure for UCCUGGUACAGCUUGCCAUAGUAUUUAGUUA: 0.00532 ± 0.0033. On the same count and under the same terms, with UCCUGGAUGAGCUUGCAUAGUACUUUAGUUA the figure was 0.00632 ± 0.0026; with UCCUGGAUGUCCAAGCAUAGUAUUUAGUUA, 0.00547 ± 0.0023; with UCCUGCUUCAGCUUGCAUAGUAUUUAGUAA, 0.00397 ± 0.002. Same read-out and setting: the same measure for UCCUCCUACUGCUUGCAUACUAUUUAGUUA: 0.00355 ± 0.0019. Turning to UCCUCCUACACGAUGCAUAGUAUUUAGUUA, the “pre-steady-state target cleavage rate” value worked out at 0.00666 ± 0.0022. Same read-out and setting: the same measure for UCCUCCUACUAGCUUGCAUAGUAUUUAGUUA: 0.00589 ± 0.002; for UCCUGGAUGUGCAUGCAUAGUAUUAAGUUA: 0.00463 ± 0.0027; for UCCUGGAACAGCUUGCAUAGUAUUUACGUUA: 0.00654 ± 0.0028. The same measure, in the same setting: with UCCUGGUACAGCAUGCAUAGUAUUUUGUUA the figure was 0.00364 ± 0.0034; with UCCUGCUACAGCUUGCAUAGGUAUUUAGUUA, 0.00421 ± 0.0024; with UCCUGCUACUGCAUGCAUAGUAUUUAGUUA, 0.00943 ± 0.0022.

Take UCCUGCUACAGCUUGUCAUAGUAUUUAGUUA: the “pre-steady-state target cleavage rate” value was found to be 0.00341 ± 0.0028. On the same count and under the same terms, with UCCUGGAUGUCGUUGCAUAGUAUUUUAGUUA the figure was 0.00632 ± 0.0029; with UCCUGGAUGUGUUGCAUAGUAUUUAGUUA, 0.00684 ± 0.0022.

Regarding UCCUGGAACAGCAUGCAUAGUAUUUAGUUA, the “pre-steady-state target cleavage rate” value amounted to 0.00812 ± 0.0028. On the same count and under the same terms, the same measure for UCCUGGAUGUGCUUAGCAUAGUAUUUAGUUA: 0.00625 ± 0.0028.
